Reference: PubChem BioAssay (NCI)
The panel holds about 83,000 compounds, 20% with a hit somewhere; the sample as a whole holds those more often.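 The endpoint reported here, percent growth, reads 100 for growth as untreated, 0 for no net growth and -100 for all cells dead.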 Calls of active or inactive are those of the source. The calls were made as follows: active = growth percent below 10; inactive = the rest.

Tested on: SNB-19 CNS
Test: NCI-60 one-dose screen, 48 h (100 = growth as untreated, 0 = no growth, -100 = all killed)
Conditions: 10 µM unless noted

SMILES | growth
COc1cc(/C=C/C(=O)c2ccc(Nc3ncnc4ccccc34)cc2)cc(OC)c1 | 62% (inactive)
COc1ccc(C(=O)c2cc3c(N)c(C(=O)Nc4cccc(OC)c4)sc3nc2C)cc1 | 40.2% (inactive)
CCC(C)N(CCNc1cc(OC)cc2cccnc12)CCC(C)C (stereo not drawn) | 96.2% (inactive)
S=c1[nH]cccc1-c1nnc2n1Nc1nc3ccccc3cc1CS2 | 94.8% (inactive)
NC(=O)C1(N2CCCCC2)CCN(CCCC(=O)c2ccc(F)cc2)CC1 | 32.3% (inactive)
O=S(=O)(c1cccc(NC2=Nc3cccc4cccc2c34)c1)N1CCCC1 | 77.8% (inactive)
OC1(c2ccc(Cl)c(C(F)(F)F)c2)CCN(CCCC(c2ccc(F)cc2)c2ccc(F)cc2)CC1 | 12.1% (inactive)
O=c1[nH]nc(-c2ccc(Br)cc2)cc1Cc1ccc(O)cc1 | 81.2% (inactive)
N/C(=N\N=C\c1cc2ccccc2s1)N/N=C/c1cc2ccccc2s1 | 97% (inactive)
COc1ccc(C(=O)c2cc3c(N)c(C(=O)Nc4ccc(Br)cc4)sc3nc2C)cc1 | 56.6% (inactive)
CC1=NNC(=O)C1CCC(=O)N/N=C(\C)c1ccc2ccccc2c1 (stereo not drawn) | 114% (inactive)
O=C(O)c1cn(C2CC2)c2cc(N3CCN(C(=O)C[n+]4cccc5ccccc54)CC3)c(F)cc2c1=O | 83.8% (inactive)
COc1ccc(Cn2nc(-c3ccccc3)c3c2CCc2cnoc2-3)cc1 | 82.2% (inactive)
O=C(O)CNC(=O)CN1C(=O)c2ccccc2C1=O | 108% (inactive)
O=C1CCCCCCCCC(O)C(O)CCCC(c2cccs2)O1 (stereo not drawn) | 87.1% (inactive)
CC1CCN(C(=O)OCc2nc3nc(Cl)nc(N4CCOCC4)c3[nH]2)CC1 | 60.3% (inactive)
COc1cc(C2CC(c3cccc(Nc4ccncc4)c3)=NN2c2cc(Cl)cc(Cl)c2)cc(OC)c1OC (stereo not drawn) | 50.7% (inactive)
COC(=O)Nc1ccc(NC(=O)OC)cc1 | 103% (inactive)
COc1ccc(C(=O)c2cc3c(N)c(C(=O)Nc4cccc(Cl)c4C)sc3nc2C)cc1 | 39.9% (inactive)

SMILES | growth
COc1ccc(-c2nc(SC)nc(N3CCOCC3)c2C#N)cc1 | 96.7% (inactive)
CC(=O)NCCCS(=O)(=O)O | 103% (inactive)
Cn1c(COC(=O)NCCN2CCOCC2)nc2c(N3CCOCC3)nc(-c3ccccc3)nc21 | 48.7% (inactive)
CC(C)Sc1nc(NN)c(C#N)c(-c2ccccc2)n1 | 95.9% (inactive)
COc1ccc(-c2nc(SCC(C)C)nc(N/N=C(/C)c3ccc(OC)c(OC)c3)c2C#N)cc1 | 78.2% (inactive)
COc1cc2nnn3c4ncccc4c(N=O)c3c2cc1OC | 102% (inactive)
COc1ccccc1-c1c(-c2ccc(Cl)cc2)c2cc3c(cc2[nH]c1=O)OCCO3 | 94.9% (inactive)
O=S(=O)(NCCNc1nccc(-c2c(-c3ccc(F)c(O)c3)nc3sccn23)n1)c1ccccc1 | 113% (inactive)
CC(C)(O)C1CCCN1C(=O)c1ccccc1I (stereo not drawn) | 78.2% (inactive)
O=C(OCc1nc2nc(Cl)nc(N3CCOCC3)c2[nH]1)n1ccnc1 | 62.9% (inactive)
Cc1c([N+](=O)[O-])cc(C(C)(C)C)cc1[N+](=O)[O-] | 102% (inactive)
O=C(N/N=C/c1ccc(F)cc1)c1ccccc1Nc1cccc(C(F)(F)F)c1 | 90.2% (inactive)
COc1cccc(/C=C2\COc3ccc(-c4ccccc4)cc3C2=O)c1 | 64.7% (inactive)
CN1CCN(c2cc(F)c(NC3=C(Cl)C(=O)c4ncccc4C3=O)c(F)c2)CC1 | 96.3% (inactive)
Cc1cc(NC(=O)c2cnc(N3CCN(CCOCCOCCOCCOCCC(=O)N[C@H](C(=O)N4C[C@H](O)C[C@H]4C(=O)N[C@@H](C)c4ccc(-c5scnc5C)cc4)C(C)(C)C)CC3)cn2)c2ncccc2c1 | 27.7% (inactive)
COc1ccc(-c2ncc(-c3ccccc3)[nH]2)cc1OC | 104% (inactive)
O=C(CN1CCOCC1)Nc1ccc2ncnc(Nc3ccc(Oc4cccc(F)c4)c(Cl)c3)c2c1 | 73.2% (inactive)
O=C1Nc2c(ccc(Cl)c2Cl)/C1=C/c1ccc(F)cc1 | 73.5% (inactive)
COc1ccc(-c2nc(N/N=C/c3c[nH]c4ccccc34)nc(N3CCOCC3)c2C#N)cc1 | 109% (inactive)
